Test results published in PubChem BioAssay (NCI).
Compounds without any hit were thinned out: in the full panel of roughly 79,000, 15% have a hit. Active and inactive are the calls of the source. Cut-off read from the data, not from the text of the source: active = growth inhibition above about 70%; inactive = the rest.

Experiments:
[1] = NCI Yeast Anticancer Drug Screen. Data for the rad50 strain (AID 155);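 note: 0% = growth of vehicle-only cultures of the same strain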; details: S. cerevisiae rad50 strain growth inhibition, stronger effect = higher value
Method in brief: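 Cells are treated with compound, grown, and their growth is then scored against vehicle-only cultures of the same repair-deficient yeast strain.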

[2] = NCI Yeast Anticancer Drug Screen. Data for the mec2-1 strain (AID 157); details: S. cerevisiae mec2-1 strain, stronger effect = higher value
Method in brief: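 Each compound was tested on mec2-1 yeast, a strain altered in DNA damage repair or cell cycle control. Growth inhibition is reported relative to vehicle.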

[3] = NCI Yeast Anticancer Drug Screen. Data for the sgs1 mgt1 strain (AID 161);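 note: 0% = growth of cultures given vehicle only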; details: S. cerevisiae sgs1 mgt1 strain, stronger effect = higher value
Method in brief: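 Mutant yeast exposed to compound; growth scored against vehicle-only wells.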

[4] = NCI Yeast Anticancer Drug Screen. Data for the cln2 rad14 strain (AID 165);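 note: 0% = growth equal to vehicle treated cultures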; details: S. cerevisiae cln2 rad14 strain, stronger effect = higher value
Method in brief: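 Test compounds were added to cln2 rad14 yeast cultures; inhibition of growth was then determined by comparison with vehicle treatment.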

[5] = NCI Yeast Anticancer Drug Screen. Data for the bub3 strain (AID 167); details: S. cerevisiae bub3 mutant strain, stronger effect = higher value
Method in brief: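 Part of a panel of yeast mutants defective in DNA damage repair or cell cycle regulation. Each strain is grown with compound, and inhibition is calculated relative to solvent-treated cultures.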

[6] = NCI Yeast Anticancer Drug Screen. Data for the mlh1 rad18 strain (AID 175); details: S. cerevisiae mlh1 rad18 strain growth inhibition, stronger effect = higher value
Method in brief: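 Inhibition values reflect reduced growth of mutant yeast versus vehicle-treated controls following compound exposure; the mutations affect DNA damage repair.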

[7] = at 5.0 µM (retest, dose inferred, filed as 0.5)
[8] = at 50.0 µM (retest, dose inferred, filed as 5.0)

Measured: growth inhibition

COC(=O)C1c2c(C)cc3n2C(C=CC3)C1C(=O)OC (stereo not given)
inactive: [1]; [7] 7% | [1]; [8] 69% | [1]; at 50.0 µM 13.2% | [2]; [7] 36% | [2]; at 50.0 µM 19.1% | [3]; [7] -6% | [3]; [8] 24% | [3]; at 50.0 µM 4.95% | [4]; [7] 67% | [4]; at 50.0 µM 26.6% | [5]; [7] 64% | [5]; at 50.0 µM -10.2% | [6]; [7] -9% | [6]; [8] 54% | [6]; at 50.0 µM -3.5%
active: [2]; [8] 96% | [4]; [8] 78% | [5]; [8] 92%

[C-]#[O+].[Cl][Sn]([Cl])[Cl].[Cl][Sn]([Cl])[Cl].[Pt].c1ccncc1
inactive: [1]; [7] -11% | [1]; at 50.0 µM 56.2% | [2]; [7] 9% | [2]; at 50.0 µM 54.8% | [3]; [7] 3% | [4]; [7] 3% | [4]; at 50.0 µM 41.8% | [5]; [7] -13% | [5]; [8] 47% | [5]; at 50.0 µM 62.1% | [6]; [7] -1%
active: [1]; [8] 97% | [2]; [8] 95% | [3]; [8] 98% | [3]; at 50.0 µM 75.3% | [4]; [8] 78% | [6]; [8] 98% | [6]; at 50.0 µM 70.5%

CCC[CH2][Pb]([CH2]CCC)([CH2]CCC)[n]1ccnc1
active: [1]; [7] 99% | [1]; [8] 99% | [1]; at 50.0 µM 90.2% | [2]; [7] 99% | [2]; [8] 99% | [2]; at 50.0 µM 92.7% | [3]; [7] 98% | [3]; [8] 98% | [3]; at 50.0 µM 93.7% | [4]; [7] 97% | [4]; [8] 99% | [4]; at 50.0 µM 91.6% | [5]; [7] 99% | [5]; [8] 93% | [5]; at 50.0 µM 92.2% | [6]; [7] 99% | [6]; [8] 99% | [6]; at 50.0 µM 91%

COc1cc(C(=O)[O][Hg][CH2]C2CC(O)CC([CH2][Hg][O]C(=O)c3cc(OC)c(OC)c(OC)c3)O2)cc(OC)c1OC (stereo not given)
active: [1]; [7] 97% | [1]; [8] 98% | [1]; at 50.0 µM 99.3% | [2]; [7] 98% | [2]; [8] 99% | [2]; at 50.0 µM 99.6% | [3]; [7] 99% | [3]; [8] 99% | [3]; at 50.0 µM 99.6% | [4]; [7] 95% | [4]; [8] 96% | [4]; at 50.0 µM 98.5% | [5]; [7] 97% | [5]; [8] 99% | [5]; at 50.0 µM 99.1% | [6]; [7] 99% | [6]; [8] 99% | [6]; at 50.0 µM 98.7%

CC(=O)OCC12CCC(C)=CC1OC1C(O)C(OC(C)=O)C2(C)C12CO2 (stereo not given)
active: [1]; [7] 99% | [1]; [8] 99% | [1]; at 50.0 µM 92.7% | [2]; [7] 98% | [2]; [8] 100% | [2]; at 50.0 µM 94.5% | [3]; [7] 98% | [3]; [8] 99% | [3]; at 50.0 µM 93.7% | [4]; [7] 99% | [4]; [8] 99% | [4]; at 50.0 µM 92.8% | [5]; [7] 97% | [5]; [8] 99% | [5]; at 50.0 µM 92.8% | [6]; [7] 99% | [6]; [8] 99% | [6]; at 50.0 µM 92.5%

COc1c(Cl)[c]([Hg][O]C(C)=O)c(NCC(C)=O)c(OC)[c]1[Hg][O]C(C)=O
inactive: [4]; [7] 35%
active: [1]; [7] 80% | [1]; [8] 94% | [1]; at 50.0 µM 87.3% | [2]; [7] 99% | [2]; [8] 94% | [2]; at 50.0 µM 90.5% | [3]; [7] 99% | [3]; [8] 95% | [3]; at 50.0 µM 90.8% | [4]; [8] 95% | [4]; at 50.0 µM 89.4% | [5]; [7] 99% | [5]; [8] 94% | [5]; at 50.0 µM 89.4% | [6]; [7] 95% | [6]; [8] 94% | [6]; at 50.0 µM 86.4%

CC[C@@H]1C(=O)OC[C@@H]1Cc1cncn1C
inactive: [1]; [7] -3% | [1]; [8] -8% | [1]; at 50.0 µM -4.1% | [2]; [7] 18% | [2]; [8] -4% | [2]; at 50.0 µM -35.8% | [3]; [7] 7% | [3]; [8] -18% | [3]; at 50.0 µM -20.9% | [4]; [7] -27% | [4]; [8] -90% | [4]; at 50.0 µM 26% | [5]; [7] -11% | [5]; [8] -4% | [5]; at 50.0 µM -19.1% | [6]; [7] -7% | [6]; [8] -1% | [6]; at 50.0 µM -9.2%

CC(C)C1(NC(=O)C2CC3c4cccc5[nH]cc(c45)CC3N(C)C2)OC2(O)C3CCCN3C(=O)C(Cc3ccccc3)N2C1=O (stereo not given)
active: [1]; [8] 94% | [1]; at 50.0 µM 86.2% | [2]; [8] 96% | [2]; at 50.0 µM 90.8% | [3]; [8] 92% | [3]; at 50.0 µM 86.7% | [4]; [8] 96% | [4]; at 50.0 µM 84.3% | [5]; [8] 96% | [5]; at 50.0 µM 86.3% | [6]; [8] 97% | [6]; at 50.0 µM 83.4%
inactive: [1]; [7] -26% | [2]; [7] -2% | [3]; [7] -10% | [4]; [7] 1% | [5]; [7] 30% | [6]; [7] 4%

CC(=O)O[C@@H]1[C@@H](O)[C@H]2O[C@@H]3C=C(C)C(=O)[C@@H](O)[C@]3(CO)[C@]1(C)[C@]21CO1
inactive: [1]; [7] 14% | [1]; at 50.0 µM 48.7% | [2]; [7] 22% | [2]; at 50.0 µM 20.1% | [3]; [7] 13% | [3]; at 50.0 µM 62.4% | [4]; [7] 33% | [4]; at 50.0 µM 23.5% | [5]; [7] 8% | [6]; [7] 18%
active: [1]; [8] 85% | [2]; [8] 93% | [3]; [8] 90% | [4]; [8] 92% | [5]; [8] 90% | [5]; at 50.0 µM 85% | [6]; [8] 95% | [6]; at 50.0 µM 83.3%

C=C1C(C)C2C(Cc3ccccc3)NC(=O)C23C(OC(C)=O)/C=C/C(C)(O)CC(C)C/C=C/C3C1O (stereo not given)
active: [1]; [7] 85% | [1]; [8] 98% | [1]; at 50.0 µM 91.5% | [2]; [7] 94% | [2]; [8] 99% | [2]; at 50.0 µM 92.5% | [3]; [7] 86% | [3]; [8] 99% | [3]; at 50.0 µM 91.5% | [4]; [7] 86% | [4]; [8] 97% | [4]; at 50.0 µM 90.7% | [5]; [7] 92% | [5]; [8] 99% | [5]; at 50.0 µM 90.9% | [6]; [7] 95% | [6]; [8] 99% | [6]; at 50.0 µM 89.4%
